The term AC50 denotes the concentration at which the activity in the assay is half-maximal.

This note sets out measurements from PubChem BioAssay (EPA / NIEHS).

“And” between values parts separate entries of the source, which are not always exact repeats. Equal values may be shown once. Some compounds were tested as several samples or in several runs, with calls that do not always agree. The source made the active and inactive calls. Rule for the calls: active = hit-call score of the fitted dose curve at least 0.9, where 1 is the maximum; inactive = score below 0.9.

This experiment is described as follows: ATG_PPRE_CIS: Attagene CIS-FACTORIAL HepG2 Assay for human Peroxisome Proliferator-activated Response Element (PPRE) (AID 2282958). Conditions: HepG2 PPRE cis-element reporter, Attagene transcription factor profiling; actives raise or lower the signal. In short, it runs like this:
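HepG2 cells are transiently transfected with multiplexed cis-promoter reporter units to report endogenous PPAR activity. After 24 h dosing, reporter mRNA is read by RT-PCR and capillary electrophoresis. Fitting is bidirectional against DMSO.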
Consider `CCCCOC(=O)[C@@H](C)Oc1ccc(Oc2ccc(C(F)(F)F)cn2)cc1`, for which the outcome was inactive.

With `COC(=O)c1ccccc1S(=O)(=O)NC(=O)Nc1nc(OC(F)F)cc(OC(F)F)n1`, the molecule was classed as inactive.

On to `COC(=O)c1cccc(C)c1S(=O)(=O)NC(=O)Nc1nc(OCC(F)(F)F)nc(N(C)C)n1`, for which the call was inactive.

Take `CCC(O)=C1C(=O)CC(C(=O)O)CC1=O` (stereo not given): the outcome was inactive.

As to `CCCCOC(=O)C(C)Oc1ccc(Oc2ccc(C(F)(F)F)cn2)cc1` (stereo not given), the AC50 was 50 µM (active).

Turning to `COC(=O)CSc1cc(N=c2sc(=O)n3n2CCCC3)c(F)cc1Cl`, the concentration at half-maximal activity (AC50) was 10.4 µM (active).

With `COc1nc(C)nc(NC(=O)NS(=O)(=O)c2ccccc2OCCCl)n1`, the molecule was classed as inactive.

Regarding `N[C@@H](Cc1cc(I)c(Oc2ccc(O)c(I)c2)c(I)c1)C(=O)O`, the AC50 is 13 µM (active) and 22.3 µM (active); the call was inactive.

Consider `CCCCC(CC)CN1C(=O)C2C3C=CC(C3)C2C1=O` (stereo not given), for which the AC50 is 50 µM (active).

For `C[C@]12CC[C@@H]3c4ccc(O)cc4C[C@@H](CCCCCCCCCS(=O)CCCC(F)(F)C(F)(F)F)[C@H]3[C@@H]1CC[C@@H]2O` (stereo not given in full), the molecule was called inactive.

As to `CC(C)CCCCCCc1ccc(O)cc1`, the AC50 was 11.1 µM (active) and the result was inactive.

With `O=C(c1ccc(O)cc1O)c1ccc(O)cc1O`, the AC50 is 28.4 µM (active) and the result was inactive.

As for `CN(C)C(=O)Nc1ccc(Cl)c(Cl)c1`, the half-maximal activity concentration (AC50) was 37 µM (active) and the molecule was called inactive.

Regarding `COCCO`, the molecule was called inactive.

For `N#CSCSc1nc2ccccc2s1`, the AC50 was 2.81 µM (active) and the result was inactive.

Regarding `CCOC(=O)COc1cc(-n2ncc(C(F)(F)F)c(C)c2=O)c(F)cc1Cl`, the result was inactive.

Consider `C#C[C@]1(O)CC[C@H]2[C@@H]3CCC4=CC(=O)CC[C@@H]4[C@H]3CC[C@@]21CC`, for which the call was inactive.

With `CCCN(CCC)c1c([N+](=O)[O-])cc(C(F)(F)F)c(N)c1[N+](=O)[O-]`, the call was inactive.

With `COC(=O)c1ccccc1C(=O)O`, the result was inactive.

On to `C=CCOC(Cn1ccnc1)c1ccc(Cl)cc1Cl` (stereo not given), for which the result was inactive.

`CSC(=O)c1cccc2nnsc12`: the molecule was classed as inactive.

Take `CC(=O)S[C@@H]1CC2=CC(=O)CC[C@]2(C)[C@H]2CC[C@@]3(C)[C@@H](CC[C@@]34CCC(=O)O4)[C@H]12`: the AC50 is 2.4 µM (active) and the call was inactive.

With `c1ccc2[nH]c(-c3cscn3)nc2c1`, the molecule was classed as inactive.

For `C[C@]12C[C@H](O)[C@H]3[C@@H](CCC4=CC(=O)CC[C@@]43C)[C@@H]1CC[C@@H]2C(=O)CO`, the molecule was called inactive.

With `OB(O)O`, the molecule was classed as inactive.

As for `COC(=O)c1ccc(CNS(C)(=O)=O)cc1S(=O)(=O)NC(=O)Nc1nc(OC)cc(OC)n1`, the molecule was classed as inactive.

In the case of `O=C(c1ccccc1)C1CCCCC1`, the concentration at half-maximal activity (AC50) is 31.5 µM (active) and 67.1 µM (active); the molecule was classed as inactive.

With `COC(=O)c1c(Cl)nn(C)c1S(=O)(=O)NC(=O)Nc1nc(OC)cc(OC)n1`, the molecule was classed as inactive.
